MITF inh: blocks MITF activity. TRPM1 promoter luciferase, luminescence, 24 h. inhibition, % (test concentration not listed). actives 0.28% (n = 37,000); in the data active = inhibition above about 85%; inconclusive = no clear call, values can overlap the other calls; inactive = below about 68%;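 also: human melanocyte line stably carrying TRPM1 promoter luciferase reporter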
PD-1 reverse act: activators reversing PD-1 mediated T-cell inhibition. primary human CD4 T cells, PD-L1 beads, CellTiter-Glo 96 h. activation, % (no concentration beside the values). 29,000 tested, under 10 active. AID 2316; call rule not given here
NOMO-1 viab: STK33 inhibitor candidate reducing NOMO-1 cell viability; actives 7.5% (n = 37,000); NOMO-1 AML viability, CellTiter-Glo luminescence, 72 h; AID 2330; inhibition, % (test concentration not listed); in the data active = inhibition above about 80%; inconclusive = no clear call, values can overlap the other calls
Shh pathway inh: Sonic Hedgehog pathway inhibition | Shh-LIGHT2 Gli-luciferase reporter, 30 h | inhibition, % (concentration not given with the values) | actives 2.1% (n = 22,000);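 active = mean inhibition across valid replicates above about 65%, limit read from the data; inconclusive = mean under the limit, yet half or more replicates past it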;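 also: pathway switched on by Shh-conditioned medium diluted 1 in 25 in low serum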
Of the large screens only hits and unclear results are named; the others gave an inactive call; ! = a repeat was not active. In the library only some 8.1% were active in any assay of this set; here they are far more common.

CC(C)=CCOc1cc2oc(=O)ccc2cc1O	NOMO-1 viab 108.6 (no result: PD-1 reverse act)
C[C@@H]1CCCCO[C@H](CN(C)Cc2ccc3c(c2)OCO3)[C@@H](C)CN([C@H](C)CO)C(=O)c2cc(NC(=O)Nc3ccc4c(c3)OCO4)ccc2O1	none (no result: PD-1 reverse act, Shh pathway inh)
C[C@H](CO)N1C[C@H](C)[C@H](CN(C)Cc2ccc3c(c2)OCO3)Oc2ccc(NC(=O)Nc3ccc(C(F)(F)F)cc3)cc2CC1=O	NOMO-1 viab 124.0
C[C@@H]1CN([C@@H](C)CO)C(=O)Cc2cc(NS(=O)(=O)c3ccc(F)cc3)ccc2O[C@@H]1CN(C)Cc1ccc(Cl)c(Cl)c1	NOMO-1 viab 96 (no result: PD-1 reverse act)
C[C@@H]1CN([C@H](C)CO)C(=O)Cc2cc(N(C)C)ccc2O[C@@H]1CN(C)Cc1ccc(Cl)c(Cl)c1	NOMO-1 viab 99
C[C@H]1CN([C@@H](C)CO)C(=O)Cc2cc(NS(C)(=O)=O)ccc2O[C@@H]1CN(C)Cc1ccc(Cl)c(Cl)c1	NOMO-1 viab 98 (no result: PD-1 reverse act)
C[C@H]1CN([C@@H](C)CO)C(=O)c2cc(NS(=O)(=O)c3ccccc3)ccc2O[C@H]1CN(C)Cc1ccc(Cl)c(Cl)c1	none (no result: Shh pathway inh)
C[C@H](CO)N1C[C@H](C)[C@H](CN(C)Cc2ccc(C(=O)Nc3ccccc3N)cc2)Oc2ccc(NC(=O)NC3CCCCC3)cc2C1=O	NOMO-1 viab 98 (no result: Shh pathway inh)
C[C@H]1CN([C@@H](C)CO)C(=O)c2cccc(NC(=O)c3ccc(-c4nccs4)cc3)c2O[C@H]1CN(C)Cc1ccc(Cl)c(Cl)c1	NOMO-1 viab 102 (no result: PD-1 reverse act)
C[C@H](CO)N1C[C@H](C)[C@H](CN(C)Cc2ccc(-c3ccccc3)cc2)Oc2ccc(NC(=O)CCCCCC(=O)Nc3ccccc3N)cc2C1=O	none (no result: Shh pathway inh)
C[C@@H]1CN([C@@H](C)CO)C(=O)Cc2cc(NC(=O)CCC(F)(F)F)ccc2O[C@@H]1CN(C)S(=O)(=O)c1ccc(F)cc1	none
O=C1NCc2c1c1c3ccccc3[nH]c1c1[nH]c3ccccc3c21	NOMO-1 viab 97
O=C(/C=C/Sc1ccc(Cl)cc1)c1ccccc1	NOMO-1 viab 122.6
COc1c(OC/C=C(\C)CC2C=C(C)C(=O)O2)ccc2ccc(=O)oc12 (stereo not given)	none
CC(=O)Oc1ccc2ccc3ccc(OC(C)=O)c4ccc1c2c34	NOMO-1 viab 127
CC(C)=CCc1cc2c(cc1O)O[C@H]1c3ccc(O)c(O)c3OC[C@@H]21	NOMO-1 viab 105
CCN1C(=O)c2cccc3c(S(=O)(=O)Nc4ccccc4)ccc1c23	NOMO-1 viab 105 (no result: Shh pathway inh)
Cc1ccc(-n2c(C)nnc2SCC(=O)Nc2ccc(Br)c(C)c2)cc1C	none (no result: PD-1 reverse act, Shh pathway inh)
CS(=O)(=O)N(CC(=O)Nc1cccc(Br)c1)c1cccc(Cl)c1	none (no result: Shh pathway inh)
Cc1nc(N)nc(CSc2ccccc2)n1	none
Cc1ccc2c(C)c(C(=O)Nc3sc4c(c3C(=O)NCc3ccco3)CCC4)oc2c1	NOMO-1 viab 103 (no result: PD-1 reverse act, Shh pathway inh)
C[C@@H]1CN([C@@H](C)CO)C(=O)Cc2cc(NC(=O)c3ccncc3)ccc2O[C@@H]1CN(C)Cc1ccc(C(=O)Nc2ccccc2N)cc1	none (no result: Shh pathway inh)
COc1ccc(S(=O)(=O)Nc2cccnc2)cc1C(=O)O	none (no result: Shh pathway inh)
C[C@@H]1CN([C@H](C)CO)C(=O)Cc2cc(NS(=O)(=O)c3ccc(Cl)cc3)ccc2O[C@H]1CN(C)Cc1ccc(Oc2ccccc2)cc1	NOMO-1 viab 112
C[C@@H]1CCCCO[C@@H](CN(C)Cc2ccc(C(F)(F)F)cc2)[C@@H](C)CN([C@H](C)CO)C(=O)c2cc(NC(=O)Nc3ccc(F)cc3)ccc2O1	none (no result: PD-1 reverse act)
COc1ccc(C(c2ccc3cccnc3c2O)N2CCOCC2)cc1 (stereo not given)	NOMO-1 viab 118, Shh pathway inh 68
C[C@H](C[C@@H](O)[C@](C)(O)[C@H]1CC[C@@]2(O)C3=CC(=O)[C@@H]4C[C@@H](O)[C@@H](O)C[C@]4(C)C3CC[C@]12C)C(C)(C)O (stereo not given in full)	none
CNC(=S)N(Cc1ccncc1)C1CC(=O)N(c2ccc(OC)cc2)C1=O (stereo not given)	none (no result: Shh pathway inh)
C[C@@H]1CN([C@@H](C)CO)C(=O)Cc2cc(NS(=O)(=O)c3ccccc3)ccc2O[C@@H]1CN(C)Cc1ccc(Cl)c(Cl)c1	none
C[C@H]1CN([C@@H](C)CO)C(=O)Cc2cc(NC(=O)CCC(F)(F)F)ccc2O[C@H]1CN(C)S(=O)(=O)c1ccc(Cl)cc1	NOMO-1 viab 108.9 (no result: PD-1 reverse act)
C[C@@H]1CN([C@@H](C)CO)C(=O)c2cccc(NC(=O)NC3CCCCC3)c2O[C@@H]1CN(C)S(=O)(=O)c1ccc(Cl)cc1	none (no result: PD-1 reverse act)
Cc1ccc(C(=O)CCNc2ccc3c(c2)oc2ccccc23)o1	none (no result: Shh pathway inh)
OC(CN1CCNCC1)Cn1c2ccc(Br)cc2c2cc(Br)ccc21 (stereo not given)	NOMO-1 viab 121, Shh pathway inh 78!
O=C(CSc1nnnn1-c1ccccc1)Nc1ccc(F)c(Cl)c1	none (no result: Shh pathway inh)
C[C@H]1CN([C@@H](C)CO)C(=O)c2cccc(NC(=O)C3CC3)c2O[C@H]1CN(C)S(=O)(=O)c1ccc(Cl)cc1	Shh pathway inh 90
O=C(CSc1nnc(-c2ccccc2Cl)o1)c1cc2ccccc2oc1=O	none (no result: PD-1 reverse act, Shh pathway inh)
C[C@H]1CN([C@@H](C)CO)C(=O)c2cccc(NC(=O)Nc3ccc4c(c3)OCO4)c2O[C@@H]1CN(C)Cc1ccc2c(c1)OCO2	none (no result: PD-1 reverse act)
COc1ccc(S(=O)(=O)N(CC(=O)O)c2ccc(F)cc2)cc1	none (no result: Shh pathway inh)
COc1c(OC)c(O)c2c(=O)cc(-c3ccc(O)cc3)oc2c1OC	NOMO-1 viab 115
CCOc1ccc(C)cc1S(=O)(=O)n1cnc2ccccc21	NOMO-1 viab 127 (no result: Shh pathway inh)
CCCC(=O)Nc1ccc(N)cc1	none (no result: Shh pathway inh)
COc1ccc(S(=O)(=O)Nc2cccc3c2O[C@@H](CN(C)Cc2ccc(Cl)c(Cl)c2)[C@@H](C)CN([C@H](C)CO)C3=O)cc1	NOMO-1 viab 115, Shh pathway inh 115
Cn1cnnc1S/C=C/C(=O)c1ccc(Cl)cc1	NOMO-1 viab 115.7
COc1cc([C@@H]2c3cc4c(cc3[C@H](O)[C@H]3COC(=O)[C@@H]23)OCO4)cc(OC)c1OC	NOMO-1 viab 108, Shh pathway inh 75 (no result: PD-1 reverse act)
COc1ccc(C(=O)CC2(O)C(=O)N(Cc3ccccc3Cl)c3ccc(Cl)cc32)cc1OC (stereo not given)	NOMO-1 viab 90 (no result: Shh pathway inh)
c1coc(CNc2ncnc3c2sc2nc(N4CCOCC4)c4c(c23)CCC4)c1	none (no result: PD-1 reverse act, Shh pathway inh)
